Rows were chosen to be rich in hits. Some 10% of all compounds tested hit in one or more screens of this group.
Pf growth 48h = Primary qHTS for delayed death inhibitors of the malarial parasite plastid, 48 hour incubation; P. falciparum luciferase growth in erythrocytes, 48 h; Potency, µM (highest dose often 28.7 µM), inactives show at the top dose activity change, negative = inhibition, hits mostly inhibitors; 310,000 compounds, 5.9% hits; AID 504832, 2011; active = well fitted inhibition curve with a large enough effect; inconclusive = small, poorly fitted or top-dose-only effect, or another doubt; inactive = no such curve, though single readings can be large or run the other way; note: potency is the fitted concentration of half-maximal effect; % is set by controls: 0 for no effect and ±100 for the full control effect
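Firefly luciferase activity from engineered P. falciparum reports growth; inhibitors lower the luminescent signal. Cultures contained 2% hematocrit erythrocytes at 0.1% final parasitemia.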
Pf growth 96h = Primary qHTS for delayed death inhibitors of the malarial parasite plastid, 96 hour incubation. P. falciparum luciferase reporter growth, 96 h. Potency, µM (titrated, usually from 28.7 µM), without a hit: top-dose activity change, negative = inhibition, actives largely listed as inhibitors. 320,000 compounds, 6.9% hits. AID 504834, 2011; active = well fitted inhibition curve with a large enough effect; inconclusive = small, poorly fitted or top-dose-only effect, or another doubt; inactive = no such curve, though single readings can be large or run the other way; note: potency is the fitted concentration of half-maximal effect; % is set by controls: 0 for no effect and ±100 for the full control effect
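Plates of compound plus infected erythrocytes (2% hematocrit, 0.05% parasitemia final) incubate 96 hours, 37 C, 5% CO2. Detection reagent added; reduced luminescence from the parasites' luciferase reporter flags inhibition.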
NS1 function inh = qHTS Assay for Inhibitors of Influenza NS1 Protein Function; Potency, µM (highest dose often 46.1 µM), for the others: at the highest dose activity, positive = more growth; 270,000 compounds, 0.4% hits; AID 2326, 2010; note: potency is the fitted concentration of half-maximal effect; actives are rising curves; nearly all actives have a fitted effect of over 50% in size
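OD600 was taken as the measure of yeast growth restored by compound in an NS1-expressing S. cerevisiae strain. Cells had been washed out of glucose medium and diluted 1:100 into galactose -URA medium, pH 6.0.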
SARS PLP yeast = qHTS of Yeast-based Assay for SARS-CoV PLP. S. cerevisiae expressing SARS-CoV PLpro, growth rescue. Potency, µM (series often up to 32.9 µM), for inactives: at the highest dose activity, positive = growth rescue, actives largely listed as activators. 330,000 compounds, 0.19% hits; note: potency is the fitted concentration of half-maximal effect; 0% is about no effect; nearly all actives have a fitted effect of over 55% in size
NS1 inh valid = Assay for Inhibitors of Influenza NS1 Protein Function: Hit Validation; activity change, negative = inhibition, % at 32.9 µM; influenza NS1 function cell assay, 15-point titration; 1,400 tested, under 10 active; shares compounds with NS1 function inh; note: 0% is about no effect
Flu PR8 replic = Assay for Inhibitors of Influenza NS1 Protein Function: Influenza virus replication assay in MDCK cells infected with virus A/PR/8/34 | shares compounds with NS1 function inh | MDCK infected influenza A/PR/8/34, virus titer TCID50; stronger effect = lower value | virus titer (log TCID50), log10 TCID50 at 5 µM | 95 compounds, 30% hits | AID 504647, 2011; call rule not given here
* marks the source's active call; other numbers are inactive results; ? = inconclusive; . = no result shown; [ ] = another dose, or the depositor's remark. Unless noted, calls come from the whole dose curve.

SMILES | Pf growth 48h | Pf growth 96h | NS1 function inh | SARS PLP yeast | NS1 inh valid | others
CC(C)N1CC=C2C(C#N)=C(N)C(C#N)(C#N)C(c3ccccc3)C2C1 (configuration not stated) | -27% | -7%[5.75 µM] | 8% | 2% | .
c1ccc(-c2nnc(CN3CCCc4ccccc43)o2)cc1 | ? | . | ? | -4% | ?
Cc1cc(Cl)c(OCCOCCN2CCN(C)CC2)c(Br)c1 | 0% | 32% | 4% | 2% | .
CCc1cc(=O)oc2cc(C)cc(OCC(=O)NCc3ccccn3)c12 | -28% | ? | -1% | 3% | .
O=C(/C=C/c1ccc(Cl)c([N+](=O)[O-])c1)Nc1cccc(NC(=O)c2ccco2)c1 | 12µM* | ? | 18µM* | 3% | 8
OCCN(CCO)c1ccc(C(c2ccc(Cl)cc2)c2ccc(N(CCO)CCO)cc2Cl)c(Cl)c1 | ? | 58% | 14µM* | 12% | 8
O=C(CCN1CCc2ccccc2C1)Nc1ccccc1 | ? | 7% | 12% | -4% | .
Cc1ccc2[nH]c(C(=O)N3CCCCC3)cc2c1 | 62% | 149% | -11% | -1% | .
COc1cnc(-c2ccccc2)nc1Oc1ccc(C(C)(C)C)cc1 | ? | ? | 5% | -17% | .
Cc1nc2c(ncn2-c2ccccc2)c(=O)n1NC(=O)CN1CCN(C)CC1 | 44% | 2% | 3.5µM* | 1% | -22
Fc1ccc(NC(=S)N2CCN(c3cccc(C(F)(F)F)c3)CC2)cc1 | 0% | 3% | 2% | -32% | .
COc1ccc(-c2ccc([C@H]3[C@H]4C=CC[C@@H](C)[C@@H]4C(=O)N3Cc3ccccc3)c(F)c2)cc1C | 10µM* | ? | ? | -4% | -6
CCOc1ccc(CCNC(=O)Cc2nn[nH]n2)cc1OCC | -8% | 18% | ? | -2% | 9
CCN1CCN(CCCNC(=O)C2CCCN(c3nnc(-n4cccc4)s3)C2)CC1 (configuration not stated) | 2% | ? | 5µM* | 9% | -21
COC(=O)CCCC(=O)N1CCCC(C(=O)c2ccc(OC)cc2C)C1 (configuration not stated) | 4% | 15µM* | ? | 0% | -11
COc1ccc(NC(=O)NNC(=O)COc2ccc3cc(Br)ccc3c2)c(OC)c1 | -22% | -13% | 17% | 3% | .
CCC(Sc1nc(-c2ccccc2)c(-c2ccccc2)[nH]1)C(=O)O (configuration not stated) | 25% | -16% | 0% | 0% | .
CCOC(=O)C1=C(C)N=C2SC(C(=O)OC)=CC(=O)N2C1c1cccc(OC)c1 (configuration not stated) | 7.4µM* | -16% | 14µM* | -11% | -19
O=C(Nc1ccccc1)Nc1cccc(NC(=O)Nc2ccccc2)c1F | 75% | 70% | 4% | -3% | .
O=C(c1ccc(S(=O)(=O)N2CCCC2)cc1)N1CCN(c2ccccc2)CC1 | 1% | ? | 4.5µM* | 2% | -32
CC(C)CN(C(=O)c1cccc(S(=O)(=O)N2CCN(Cc3ccccc3)CC2)c1)C1CCS(=O)(=O)C1 (configuration not stated) | -10% | ? | . | 2% | .
Cc1cc(C)cc(OCC(=O)Nc2ccc3c(c2)OCO3)c1 | 22% | ? | -3% | -1% | .
CC1CCN(C(=O)CSc2nc3ccccc3c(=O)n2Cc2ccc3c(c2)OCO3)CC1 | ? | . | ? | -16% | ?
O=C(NCc1cccs1)O[C@H]1C[C@H]2CC[C@@H]1C2 | . | . | -1% | . | .
CC1=NN(c2ccc(S(=O)(=O)O)cc2)C(=O)/C1=C\c1ccc(Cl)cc1 | . | . | 0% | . | .
SMILES | Pf growth 48h | Pf growth 96h | NS1 function inh | SARS PLP yeast | NS1 inh valid | others
CN(C)c1ccc(C(CNC(=O)c2ccccc2)c2c[nH]c3ccccc23)cc1 (configuration not stated) | ? | ? | 13µM* | 2% | ?
CC1CCN(C(=O)Cn2c(=O)oc3ccccc32)CC1 | 14% | 0% | 3.5µM* | -2% | -2
CN(C(=O)CCc1nc2ccccc2c(=O)[nH]1)C1CCS(=O)(=O)C1 (configuration not stated) | -27% | ? | . | 1% | .
Cc1nc2ccc(NC(=O)Cc3c(F)cccc3Cl)cc2s1 | 52% | 98% | 4µM* | 0% | 4
Cc1nnc(NC(=O)CSc2ncc(-c3ccccc3)[nH]2)s1 | -2% | 42% | 4.5µM* | 4% | 7
Cc1ccc(NC(=O)C2C3C=CC(O3)C2C(=O)O)c(C)c1 (configuration not stated) | 36% | 0% | 0% | -25% | .
CN(Cc1ccccc1)c1ccc(C(CC(N)=O)NC(=O)c2ccc(Br)cc2)cc1[N+](=O)[O-] (configuration not stated) | ? | -8% | 5µM* | -2% | ?
CC(C)c1nccn1Cc1ccc(Cl)cc1Cl | . | . | -3% | . | .
COc1ccc(OC)c(S(=O)(=O)N(C)CC(=O)O)c1 | 2% | . | 1.8µM* | 1% | 4
O=C(CCNC(=O)c1ccc([N+](=O)[O-])cc1)Nc1cccc(S(=O)(=O)N2CCCCCC2)c1 | -15% | -4% | . | 11% | .
CC(C)CN(C(=O)COc1ccc(Br)cc1C=O)C1CCS(=O)(=O)C1 (configuration not stated) | ? | 0% | . | 3% | .
CC(C)(C)c1nnc2sc(SCC(=O)c3ccc(Cl)cc3)nn2c1=O | ? | 0% | 11µM* | -5% | 26 | Flu PR8 replic=8.5
CCCCNC(=O)CN(c1cc(C(F)(F)F)ccc1Cl)S(C)(=O)=O | 21% | ? | 1µM* | 7% | -4 | Flu PR8 replic=8
COc1ccccc1NC(=O)Cn1c(=O)n(CCc2c[nH]c3ccccc23)c(=O)c2cccnc21 | ? | 3% | 11µM* | -2% | 26
Cc1ccc(NC2CCCN(C(=O)CCN3CCOCC3)C2)cc1C (configuration not stated) | 6% | ? | ? | 2% | -3
O=C(O)COc1ccccc1/C=N/NC(=O)CSc1nnc(SCc2cccc3ccccc23)s1 | 0% | -29% | 3.5µM* | -1% | -29 | Flu PR8 replic=7.5*
Cc1c(/C=N/NC(=O)c2ccc(O)cc2)c2ccccn2c1C(=O)c1ccc(F)cc1 | 4.1µM* | ? | 8.9µM* | 15% | -8
CCOc1cccc(C2C(C(=O)c3ccco3)=C(O)C(=O)N2c2nnc(C)s2)c1 (configuration not stated) | -3% | ? | . | 1% | .
COc1ccc(N(CC(=O)NCCC(C)C)C(=O)c2snc(C(=O)NC3CCCCC3)c2N)c(OC)c1 | ? | 15% | 13µM* | 26% | 5
CCOc1ccccc1N1CCN(C(=O)CCNS(=O)(=O)c2ccccc2F)CC1 | -9% | -14% | . | -1% | .
CCN(CC)S(=O)(=O)c1ccc(/C=C/C(=O)OCC(=O)NNC(=O)c2ccc(OC)cc2)cc1 | -14% | -3% | . | 3% | .
O=C(Nc1ccc(N2CCOCC2)cc1)c1ccc(Cl)c(S(=O)(=O)N2CCCC2)c1 | ? | ? | . | -2% | .

Screens: PubChem, National Center for Advancing Translational Sciences (NCATS)
